Screening data from PubChem.
KDM5B inhibitor = KDM5B demethylase inhibition | Q9UGL1 | Potency, µM (doses to about 57.7 µM), usual class: inhibitors | KDM5B demethylase, FDH-coupled NADH fluorescence (FDH is formaldehyde dehydrogenase) | 220,000 compounds, 2.6% hits; active means well fitted inhibition curve with a large enough effect; further: 0% is about no effect; nearly all actives have a fitted effect of over 70% in size
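Coupled FDH/NAD⁺ fluorescence readout. KDM5BΔAP 200 nM final; compound titration, 10 min RT preincubation; substrate mix 12.5 µM H3K4me3, 25 µM 2-OG, 50 µM Fe(II), 100 µM ascorbate, 0.25 mM NAD⁺, 0.25 U/mL FDH; ΔRFU over 30 min.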
Active calls of the source: *; i = inactive; [ ] = another dose, or the depositor's remark. Shown is part of a subset that was picked to be rich in hits. Potency means the concentration at half of the fitted maximal effect.

SMILES	KDM5B inhibitor
O=C(OCC(=O)c1cccc2ccccc12)c1cc(=O)c2ccccc2o1	i
Cn1c(C(=O)NCCc2cnc[nH]2)nc2nc(-c3ccccc3)c(Cl)cc21	35µM*
O=C(CSc1nc2ccccc2c(=O)n1-c1ccccc1Cl)NCC1CCCO1 (stereo not given)	i
COC(=O)c1ccc(OC(=O)c2cc(Cl)ccc2Cl)cc1	i
Cc1noc(C)c1COc1ccc(C(=O)N[C@@H]2CN(C(=O)Nc3cccc(C(F)(F)F)c3)CCC[C@H]2O)cc1	i
C=CCN(Cc1cccs1)C(=O)c1cccs1	i
Cc1cc(C)c(CNC(=O)c2cc(-c3ccnn3C)cc3c2OCCN3C(C)C)c(=O)[nH]1	35µM*
CCc1noc(-c2cccn3c(CNC(=O)Cc4ccccc4C)nnc23)n1	25µM*
Cc1ccc(NC(=O)c2cc(-c3cccnc3)nc3c(C)cccc23)nc1	i
CCS(=O)(=O)Nc1cccc(C2=NN(S(=O)(=O)c3ccc(F)cc3)C(c3ccccc3)C2)c1 (stereo not given)	i
Fc1ccc(-c2noc([C@@H]3Cc4nc[nH]c4CN3Cc3cccs3)n2)cc1Cl	i
Cn1c(=O)c2c(nc(N3CCN(C/C=C/c4ccccc4)CC3)n2Cc2ccccc2)n(C)c1=O	i
CN(C)c1ccc2ncc(Nc3ccccc3-c3ccccc3)n2n1	i
CCc1nc2c(=O)n(CC(=O)NCc3cccc(Cl)c3)nc(C)c2s1	i
O=C(NCCCNc1ccccc1)NCc1cccnc1	i
Cc1ccc(/C(=N/O)c2cccs2)cc1	i
COC(=O)C(C#N)c1nc2ccccc2nc1N1CCN(Cc2ccccc2)CC1 (stereo not given)	i
CC1=C[C@@H](CN2CCN(c3ccc(F)cc3)CC2)[C@H](C(C)C)C[C@H]1Cc1nnc(-c2cncn2C)o1	i
CC(=O)NCC(=O)N1CCCn2cc(-c3cccc(C#N)c3)nc21	i
COc1cccc2cc(-c3nnc(SCC(=O)Nc4ccc(C)cc4)n3N)oc12	i
O=C1CSc2ccc(S(=O)(=O)N3CCOCC3)cc2N1	i
COc1cccc(NC(=O)NC[C@@H]2C=C(C)[C@H](CC(=O)N3CCOCC3)C[C@H]2C(C)C)c1	i
Cc1ccc(CNC(=O)Cn2c(N3CCc4ccccc4C3)nc(C)cc2=O)cc1	28µM*
COc1ccc(N2C(=O)C3(CCCCC3)C2C(=O)NCCN2CCc3ccccc3C2)cc1 (stereo not given)	25µM*
CC(C)NC(=O)NC(=O)CN1CCCc2ccccc21	i
SMILES	KDM5B inhibitor
COc1ccc(Cl)cc1NCC(=O)NC(C)(C#N)C(C)C (stereo not given)	i
O[C@@H]1CC(CNCc2ccc(Cl)cc2)(COc2cccnc2)C[C@@H]1O (stereo not given in full)	i
Cc1ccc(N2CCN(C(=O)c3noc(-c4ccc(F)cc4)n3)CC2)cc1	i
Cc1ccc(CC(=O)NC(C)C(=O)N2CCN(c3ccccn3)CC2)cc1 (stereo not given)	28µM*
COc1ccc(S(=O)(=O)NC[C@@H]2C=C(C)[C@H](CC(=O)N3CCN(C)CC3)C[C@H]2C(C)C)cc1	i
COC(=O)c1ccc(CNC(=O)c2ccccc2)cc1	i
O=C(c1ccccc1)N1Cc2[nH]cnc2C[C@H]1c1nc(-c2ccc(Cl)cc2)no1	i
COc1ccccc1-n1cc(C(=O)N2CCC3(CCNC(=O)CC3)CC2)cn1	i
COc1ccccc1Cn1ccnc1SCC(=O)Nc1ccc(C(C)=O)cc1	i
COc1ccc(NC(=O)c2cn3ccnc(-c4ccc(F)cc4)c3n2)cc1OC	i
CN1CCCC2(C1)CN(Cc1cccnc1)c1ccc(C(=O)Nc3ccc(F)cc3)cc12 (stereo not given)	i
Cc1noc(-c2ccn3c(CNC(=O)c4cccc5[nH]ccc45)nnc3c2)n1	25µM*
COc1cccc(NC(=O)C2(C)CCc3cnc(NCc4ccccc4)nc32)c1 (stereo not given)	i
O=C1Nc2ccc(-c3ccc(Cl)cc3)cc2C(=O)N2CCN(C(=O)NC3CCCCC3)C[C@H]12	i
COc1ccc(C(=O)NCCn2c(C)cnc2-c2ccccc2)cn1	i
O=C(COC(=O)CCNS(=O)(=O)c1ccc(F)c(Cl)c1)Nc1ccc(Cl)cc1Cl	i
N[C@@H](Cc1ccccc1)c1nnc(SCc2ccc(Br)cc2)o1	i
CC(=O)Nc1ccc(NC(=O)C(C)On2nnc3ccc(Cl)cc32)cc1 (stereo not given)	i
COc1ccc(C2=NOC3(CCN(Cc4ccc(F)cc4)C3)C2)cc1 (stereo not given)	i
O=C(NCC(F)(F)F)c1cc(C2CC2)nc2onc(C3CCNC3)c12 (stereo not given)	89µM*
O=C(NCc1nnc2ccc(-c3ccccc3)nn12)c1ccc(F)cc1Cl	28µM*
COc1ccc(-c2nc(C3CC3)nc3c2CN([S+](=O)([O-])c2ccccc2)CC3)cc1	i
COc1ccc(C)c2sc(N(Cc3cccnc3)C(=O)c3ccc(S(=O)(=O)N(C)C)cc3)nc12	i
Fc1ccc(-c2nc(COc3c(Cl)cccc3Cl)co2)cc1	i
Cn1c(=O)c2c(nc(SCC(=O)O)n2Cc2c(F)cccc2Cl)n(C)c1=O	i
